# Inconclusive results are not listed. Active and inactive are the calls of the source. Calls follow the shape of the dose curve; as a rule, active = well fitted inhibition curve with a large enough effect; inconclusive = small, poorly fitted or top-dose-only effect, or effect the other way; inactive = no such curve, though single readings can be large or run the other way.
# Assay: Confirmatory Assay for General miRNAs Modulators and/or Inhibitors/Activators of miR-21
# Conditions: HeLa miR-21 FLuc reporter, luminescence, 48 h; series mostly up to 38.3 µM
# Source text: MLSCN Grant: 1 R21 NS059478-01 Assay Provider: Qihong Huang, The Wistar Institute NCGC Assay Overview: MicroRNAs (miRNAs) are endogenously encoded small (~20-25 nucleotides), nonprotein-coding RNAs that are involved in post-transcriptional repression of target messenger RNAs (mRNAs) (Le and Hannon, 2004). Estimated to be involved in the regulation of 30% of all protein-coding mRNAs (Filipowicz et al., 2008), miRNAs play a significant role in many biological processes including cellular differentiation and tissue development (Ghildiyal and Zamore, 2009).
# NCGC Assay Protocol Summary: Reagents: HeLa cells stably expressing firefly luciferase (FLuc) under the control of a CMV promoter (upstream) and a miR-21 binding sequence directly downstream of the gene. These cells endogenously express miR-21. Control compounds used were compound C3 (provided by collaborator), N6-phenyladenosine (MP Biomedicals, 0215379625), and DMSO. Assay Summary: 6uL of HeLa miR-21-FLuc cells in assay buffer (DMEM, Invitrogen #21063-029; 10% FBS, HyClone #SH30071.03) were dispensed at 2000cells/well (3.3 x 10^5 cells/mL) into Greiner solid-white TC-treated 1536-well plates using a Multidrop Combi (Thermo Fisher Scientific). Plates were incubated for one hour at 37 degree Celsius, 95% humidity, 5% CO2. These assay plates were then treated with 23nL of compound or DMSO using a Kalypsys pin tool, which allows for delivery of a 24-point titration of each compound to the assay plate, with a final compound concentration ranging from approximately 40uM to 5pM. Assay plates were then incubated for 48 hours. After incubation, plates were allowed to come to RT for one hour prior to delivery of 3uL of 3X luciferase detection reagent. After a 15 minute incubation to allow for cell lysis, luciferase activity was measured using a ViewLux CCD imager (PerkinElmer), with an average exposure time of 2-12 seconds. Keywords: NIH Roadmap, MLPCN, MLSMR, qHTS, miR-21, microRNA, firefly luciferase, FLuc.
row,Structure (SMILES),Potency
1,COc1ccc(CNc2nc(-c3ccco3)nn2C(=O)CC(C)C)cc1,11.3 µM (active)
2,COc1ccc(CNc2n[nH]c(-c3ccco3)n2)cc1OC,inactive
3,COCC(=O)Nc1c(C(=O)Nc2ccc3c(c2)OCCO3)oc2ccccc12,0.449 µM (active)
4,Cc1ccccc1OCCn1cnc2c(N)ncnc21,inactive
5,c1ccc(C2=Nn3c(nnc3-c3cc(-c4ccccc4)n[nH]3)SC2)cc1,inactive
6,Cc1c(-c2nc(-c3ccc(C(F)(F)F)cc3)no2)n(C)oc1=O,0.318 µM (active)
7,Cc1cc(C)c2c(N)c(C(=O)Nc3ccccc3F)sc2n1,1.42 µM (active)
8,COc1cccc(-n2nnc(-c3nc(-c4cccs4)no3)c2N)c1,0.895 µM (active)
9,Nc1c(-c2nc(-c3ccncc3)no2)nnn1CC(=O)Nc1ccccc1,inactive
10,CCC(=O)n1nc(-c2cccnc2)nc1NCc1ccc(F)cc1,inactive
11,Cc1cccc(-c2nnc(SCC(=O)Nc3ccc(C)c(C)c3)o2)c1,3.18 µM (active)
12,COc1ccccc1C(=O)n1nc(-c2ccco2)nc1NCc1ccc(Cl)cc1,12.6 µM (active)
13,COc1ccc(C(=O)Nc2nnc(C(C)C)s2)cc1OC,17.9 µM (active)
14,COc1ccccc1NC(=O)c1sc2nc3c(cc2c1N)CN(Cc1ccccc1)CC3,inactive
15,O=C(COc1ccccc1F)Nc1ccc(-c2nc3ccccc3s2)cc1,1.26 µM (active)
16,CCc1ccc2oc(C(=O)Nc3nonc3CC)c(C)c2c1,7.11 µM (active)

row,Structure (SMILES),Potency
1,Cc1ccc(CNc2nc3nc(C)c(Cl)c(C)n3n2)cc1,4 µM (active)
2,CC(=O)Nc1nc2c(C)cc(NC(=O)C3CCCCC3)cc2s1,1.79 µM (active)
3,Cc1ccc(-c2nsc(SCC(=O)Nc3ccc4c(c3)OCO4)n2)cc1,17.9 µM (active)
4,COc1ccc(OCC(=O)Nc2cc(-c3nc4ccccc4s3)ccc2C)cc1,4 µM (active)
5,NC(=O)c1ccccc1NC(=O)c1ccc(-c2ccc(Br)cc2)o1,2.83 µM (active)
6,CC(=O)c1cnc2nc(SCc3ccccc3)nn2c1C,6.34 µM (active)
7,Cc1ccc(SCC(=O)Nc2ccc3oc(-c4ccc(F)cc4)nc3c2)cc1,15.9 µM (active)
8,CSc1nsc(SCC(=O)Nc2ccc(F)cc2F)n1,7.98 µM (active)
9,Cc1nnc(SCc2nc(N)nc(Nc3ccccc3)n2)s1,22.5 µM (active)
10,Cc1c(-c2nsc(NC(=O)c3cccs3)n2)nnn1-c1ccc(Cl)cc1,14.2 µM (active)
11,CCc1nonc1NC(=O)c1oc2ccccc2c1C,7.98 µM (active)
12,Cc1cccc(-n2nnc(-c3nc(-c4cccs4)no3)c2N)c1,0.634 µM (active)
13,Nc1c(-c2nc(-c3ccccc3Cl)no2)nnn1-c1ccccc1F,0.798 µM (active)
14,Nc1c(-c2nc(-c3cccs3)no2)nnn1-c1cccc(F)c1,0.318 µM (active)
15,Cc1cc(C)cc(NC(=O)CSc2nnc(-c3ccccc3C)o2)c1,5.65 µM (active)
16,Cc1ccc(-c2nc(NCc3ccco3)n(S(C)(=O)=O)n2)cc1,7.98 µM (active)
